Screening data deposited in PubChem BioAssay by several laboratories.
The list is not random: actives were taken first. Their share in the collection is about 2.3%.
TRPM1 prom inh: inhibitors of MITF-driven TRPM1 promoter in melanoma cells; 330,000 tested, 0.83% active; inhibition, % at 12.5 µM; AID 488899; SK-MEL-5 TRPM1 promoter luciferase, 24 h;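 active = mean inhibition across replicates of 60% or more, whatever share of single replicates reaches that level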
EBV LMP1 NFkB: Epstein-Barr LMP1 NF-kappaB reporter inhibition | LMP1-induced NF-kappaB luciferase reporter cells, luminescence | inhibition, % at 12.5 µM | 350,000 tested, 0.69% active; in the data active = inhibition above about 41%;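 note: 0% = neutral control wells and 100% = reference inhibitor control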
697 NFkB inh: lowers PMA/ionomycin-induced NF-kB signal in 697 B cells | 697 B-cell NF-kB luciferase reporter, 16 h | inhibition, % at 4 µM | 330,000 tested, 0.33% active | AID 435022; in the data active = inhibition above about 35%
Jurkat NFkB inh: inhibitors of the PMA/ionomycin-induced NF-kB reporter in Jurkat cells; inhibition, % at 4 µM; PMA/ionomycin-induced NF-kB luciferase reporter, luminescence; 330,000 tested, 0.53% active; in the data active = inhibition above about 50%
Shn3 inh set2: reduces Shn3 3'UTR luciferase signal in osteoblasts | Clone20 osteoblast Shn3 3'UTR firefly luciferase, 24 h | inhibition, % at 12.5 µM | 360,000 tested, 0.52% active;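 active = mean inhibition of at least 75% with every replicate also reaching 75%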;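 note: 0% = median of neutral control wells and 100% = pilot-screen positive control compound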
Gli-Sufu antag: blocks Gli-Sufu signaling in a luciferase reporter. Sufu-KO-LIGHT fibroblasts, Gli luciferase reporter luminescence. 340,000 tested, 0.74% active. inhibition, % at 5 µM. AID 588413;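 active = inhibition above about 55%, limit read from the data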;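 note: 0% = DMSO-treated cells and 100% = wells with medium but no cells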
Gli antag conf: confirmation of Gli-SUFU pathway antagonists. Sufu-KO-LIGHT cells, Gli luciferase reporter, luminescence. inhibition, % at 5 µM. 2,500 tested, 40% active. shares compounds with Gli-Sufu antag;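 active = mean inhibition at 5 µM reaching about 45%, limit read from the data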;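 note: plate controls were DMSO-treated cells for no effect and wells lacking cells for full effect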
SufuKO cytotox: counter-screen for Gli-SUFU antagonists: cytotoxicity. Sufu-KO-LIGHT cells cytotoxicity, ATP luminescence. cytotoxicity, % at 5 µM. 2,500 tested, 32% active. AID 651994. shares compounds with Gli-Sufu antag;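 active = mean cytotoxicity at 5 µM above about 25%, limit read from the data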;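 note: cells exposed to compound overnight for roughly 16 to 18 hours; plate controls were DMSO wells with cells for no effect and medium without cells for full effect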
Wnt3a cs: Wnt3a reporter inhibition counter-screen; 2,500 tested, 20% active; inhibition, % at 6.25 µM; AID 651995; Wnt-LIGHT cells, Wnt3a-driven luciferase reporter, luminescence; shares compounds with Gli-Sufu antag;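 active = mean inhibition above about 25%, limit read from the data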
* marks the source's active call; other numbers are inactive results; ? = inconclusive; / = no result given; ! = a repeat was not active.

SMILES	TRPM1 prom inh	EBV LMP1 NFkB	697 NFkB inh	Jurkat NFkB inh	Shn3 inh set2	Gli-Sufu antag	Gli antag conf	SufuKO cytotox	Wnt3a cs
Cc1cc(NC(=O)Cc2ccccc2)c2ccccc2n1	22	16	-28	29	77	66*	59*	37*	30*
O=C(/C=C/c1cccs1)Nc1ccncc1	-38	-6	-38	-4	12	-14	/	/	/
CN1N=C(C(=O)N2CCCC(Nc3ccc(F)c(F)c3)C2)CCC1=O (stereo not drawn)	3	3	16	-14	9	-2	/	/	/
CC1CCC(C(C)C)C(OC(=O)Cn2c(-c3ccc(Br)cc3)[n+](C)c3ccccc32)C1 (stereo not drawn)	91*	-1	-61	30	21	70*!	70*	41*	-27
COc1cccc(Cn2c(-c3cccs3)noc2=O)c1	3	-18	-9	3	-5	99*	20	8	-37
Cc1ccc(/C=N/Nc2nnc(Cl)c3ccccc23)cc1	-9	-48	-169	-125	-54	-79	/	/	/
O=c1[nH]c(=O)n(Cc2ccc(Oc3ccccc3)cc2)cc1Br	-10	5	-2	2	19	/	/	/	/
CCCN1C2CCCC1CC(NC(=S)Nc1ccc(OC)cc1)C2 (stereo not drawn)	5	-6	-14	6	4	10	/	/	/
CN(C)/C=C/C(=O)/C=C/c1ccc(Cl)cc1	-50	-15	-23	-53	-31	-41	/	/	/
Cc1cccn2c(=O)c3cc(C(=O)N4CCOCC4)n(C)c3nc12	0	2	6	-5	4	-1	/	/	/
Cc1cccc(-c2nc3ccccc3c(=O)n2NC(=S)N(C)C)c1	2	2	-22	-11	-9	2	/	/	/
Cc1ccc(C)c(S(=O)(=O)N2CCN(C(=O)C3CCN(c4ncnc5sc(C)c(C)c45)CC3)CC2)c1	30	29	-57	20	89*	73*	34	25	-11
CCOc1ccc(/C=N/n2nnnc2N)cc1OCC	-4	-3	4	10	-4	1	/	/	/
COc1c(OC)c(O)c2c(=O)c(O)c(-c3ccccc3)oc2c1OC	-1	-3	15	-4	9	2	/	/	/
Cc1sc2ncnc(N3CCN(S(=O)(=O)c4ccccc4)CC3)c2c1C	2	6	-11	4	94*	60*	54*	26*	30*
CCc1c(C)sc2nc(C(C)C)nc(SCC(=O)N3CCc4ccccc4C3)c12	/	/	-11	-3	/	83*	85*	41*	13
COc1cc2c3nnc(-c4ccc(F)cc4)c-3cn(Cc3cccc(C)c3)c2cc1OC	/	-58	-26	6	26	6	/	/	/
CCC1Sc2ccc(S(=O)(=O)CCC(=O)Nc3ccccc3Cl)cc2NC1=O (stereo not drawn)	-2	-4	-23	-7	10	51	12	23	17
CC1CN(S(=O)(=O)c2ccccc2)CN1C(=O)N1CCOCC1 (stereo not drawn)	0	-5	10	17	7	24	/	/	/
CC(C)[C@H]1COCCS(=O)(=O)N1Cc1ccccc1-c1cccc2c1oc1ccccc12	6	-11	5	/	21	93*	24	7	-40
CC(C)NCC(O)COC1CCC(C(C)(C)C)CC1 (stereo not drawn)	-1	-2	10	-16	-24	70*	15	6	-27
CCOc1ccc(N2C(=O)/C(=C/c3ccccc3)N=C2SC)cc1	-77	-28	-71	-70	-32	-24	/	/	/
CCCCOC(=O)NC1CCc2cc(OC)c(OC)c(OC)c2-c2ccc(SC)c(=O)cc21 (stereo not drawn)	36	0	/	/	-1	64*	54*	64*	0
CN(CC(=O)O)S(=O)(=O)c1ccc2c(c1)n(C)c(=O)c(=O)n2C	-7	34	10	8	-7	63*	10	-3	-3
COc1cc(C)c(CN2CCC(n3nccc3NC(=O)C3CCOC3)CC2)cc1C (stereo not drawn)	-5	-11	-4	-25	19	59*	14	7	-13
SMILES	TRPM1 prom inh	EBV LMP1 NFkB	697 NFkB inh	Jurkat NFkB inh	Shn3 inh set2	Gli-Sufu antag	Gli antag conf	SufuKO cytotox	Wnt3a cs
COc1ccc(CCNC(=O)CCC(=O)Nc2ccc3nc(N4CCN(C)CC4)cc(C)c3c2)cc1OC	6	0	-10	-4	5	51	26	20	-10
CCOC(=O)c1c(NC(=O)c2ccccc2N(C)S(=O)(=O)c2ccccc2)sc2c1CCCC2	18	4	-4	26	79	52	14	15	-35
Cn1c(Cc2cccs2)nnc1SC/C=C/c1ccccc1	3	0	13	-2	7	-3	/	/	/
Cc1cccc(C(=O)N[C@H](C(=O)Nc2cc(S(=O)(=O)N3CCCCC3)ccc2C)C(C)C)c1	0	-8	-4	8	-7	10	/	/	/
Cc1[nH]c2ccccc2c1SCc1nnc(SCc2ccc(Cl)cc2)n1C	-2	-1	-6	1	20	51	24	4	43*
Cc1cc(C)n2nc(SCC(=O)c3cc(C)n(-c4cc(C)on4)c3C)nc2n1	12	18	-34	-4	82	55	52*	30*	34*
CNc1nc(-c2ccc(Cl)cc2)cs1	-81	-22	-100	-46	-107	27	/	/	/
CCOC(=O)C(=O)Nc1nc(-c2ccc3c(c2)CCN3C(=O)C2CC2)c(C)s1	-9	-1	-1	-35	-12	-11	/	/	/
O=C(CSc1nc(=O)n2cc(Cl)ccc2n1)Nc1cccc2ccccc12	25	-5	9	13	-19	91*	17	9	4
Oc1ccccc1N1CCN(C(=S)Nc2ccc(SC(F)F)cc2)CC1	-17	-13	-11	4	9	76*	23	20	-9
CCOC(=O)C1CCN(C2=C(NS(=O)(=O)c3ccc(Br)cc3)C(=O)c3ccccc3C2=O)CC1	32	-5	-13	-4	-21	55	20	15	17
COc1cc(OC)cc(C(=O)Nc2ccccc2C(=O)NCc2cccnc2)c1	2	-3	20	-4	15	-7	/	/	/
Cc1ccc(S(=O)(=O)Nc2ccccc2C(=O)Nc2nc(-c3ccc(F)cc3)cs2)cc1	44	21	-25	8	75	77*	79*	35*	78*
CNc1ccc(Br)cc(C(=O)/C=C/c2cc(OC)ccc2OC)c1=O	52	?	18	1	-42	3	/	/	/
